Data: PubChem BioAssay AID652054 (National Center for Advancing Translational Sciences (NCATS), 2013)
In all, about 360,000 compounds went through this assay and about 9,100 (2.5%) were called active. About 4% were inconclusive and are not listed. The list comes from a sample in which actives are over-represented; it also holds similar structures and randomly drawn compounds. Unmarked numbers belong to inactive results. Cut-off read from the data, not from the text of the source: active = max response below about -50%; inconclusive = no clear call, values can overlap the other calls; inactive = above that.

target: D(3) dopamine receptor (Homo sapiens) (UniProt P35462); assay: qHTS of D3 Dopamine Receptor Antagonist: qHTS; details: D3R cells, DiscoveRx beta-arrestin luminescence, antagonist mode; hits give low values
Sequence (P35462 whole entry, looked up): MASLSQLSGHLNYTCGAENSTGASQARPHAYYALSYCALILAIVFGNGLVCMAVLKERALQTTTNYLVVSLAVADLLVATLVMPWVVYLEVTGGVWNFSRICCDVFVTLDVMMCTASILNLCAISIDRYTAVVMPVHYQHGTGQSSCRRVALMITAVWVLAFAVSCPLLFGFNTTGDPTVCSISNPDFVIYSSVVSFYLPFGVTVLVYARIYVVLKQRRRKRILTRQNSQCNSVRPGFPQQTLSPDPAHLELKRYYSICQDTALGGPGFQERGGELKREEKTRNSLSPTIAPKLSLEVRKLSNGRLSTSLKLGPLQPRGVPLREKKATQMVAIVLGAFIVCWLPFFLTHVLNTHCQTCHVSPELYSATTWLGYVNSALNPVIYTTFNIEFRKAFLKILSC
In short: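 Cells plated overnight at 1500 cells/well, then exposed to library compounds with dopamine controls for 90 minutes at 37 degrees C. DiscoveRx reagent added for 30–60 minutes at room temperature; luminescence read, quantitative HTS format.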
% is set by controls: 0 for no effect and ±100 for the full control effect.

How did the max response, negative = inhibition turn out when `COc1ccc(CNC(=O)C[C@H]2C[C@H](C(=O)N3CCOCC3)[C@@]3(CCC4CCCC4)c4[nH]c5ccc(Cl)cc5c4CCN3C2=O)cc1OC` was run?
Its max response, negative = inhibition is -63% (active).

Which max response, negative = inhibition does the source give for `Cc1cc(Br)cn2c(Cc3ccsc3)c(-c3ccc(C#N)cc3)nc12` here?
Its max response, negative = inhibition is 3.93%.

With `CN(C)/N=C/c1cc(Cl)cc([N+](=O)[O-])c1O` as the compound, how does the max response, negative = inhibition read?
Its max response, negative = inhibition is -79.8% (active).

With `COc1ccc2[nH]cc(/C=C(/C#N)S(=O)(=O)c3ccccc3)c2c1` as the compound, how does the max response, negative = inhibition read?
Its max response, negative = inhibition is -50.9% (active).

How did the max response, negative = inhibition turn out when `COc1ccc(/C=C2\SC(=S)N(CCC(=O)N3CCOCC3)C2=O)cc1OC` was run?
Its max response, negative = inhibition is -14.3%.

With `CC(=O)Nc1cccc(NC(=O)c2ccc3c(c2)CCN3S(C)(=O)=O)c1` as the compound, how does the max response, negative = inhibition read?
The max response, negative = inhibition was -9.74%.

With `Nc1nc2c(ncn2[C@@H]2O[C@H](CNS(=O)(=O)N3CCc4ccccc4C3)[C@@H](O)[C@H]2O)c(=O)[nH]1` as the compound, how does the max response, negative = inhibition read?
The max response, negative = inhibition was 4.77%.

With `CCCN1C2CCCC1CC(NC(=O)c1cccc(OC)c1)C2` (centres undefined) as the compound, how does the max response, negative = inhibition read?
Its max response, negative = inhibition is 9.66%.

`Cc1ccc(Cn2cc(CN3CC(N4CCN(C)CC4)CS3(=O)=O)nn2)cc1` (centres undefined) was tested. Which max response, negative = inhibition did it give?
The max response, negative = inhibition was -6.65%.

For `O=C(CCN1CCCCC1)Nc1ccc(F)c(F)c1`, which max response, negative = inhibition is on record?
The max response, negative = inhibition was 15.9%.

How did the max response, negative = inhibition turn out when `Nc1ncnc2c1ncn2[C@@H]1O[C@H](C(=O)NCC(F)(F)F)[C@@H](O)[C@H]1O` was run?
The max response, negative = inhibition was 14.5%.

Which max response, negative = inhibition does the source give for `COc1ccc(S(=O)(=O)N2CCCCC2c2cc(C(=O)NCc3ccc(F)cc3)no2)cc1` (centres undefined) here?
The max response, negative = inhibition was 8.77%.

How did the max response, negative = inhibition turn out when `N#Cc1ccc(-c2nc3c(Cl)cc(C(F)(F)F)cn3c2Cc2ccccc2C(F)(F)F)cc1` was run?
Its max response, negative = inhibition is 8.9%.

`O=C(NC(c1ccc(-c2ccccc2)cc1)c1cnccn1)C1CCN(CCOc2ccc(Cl)cc2Cl)CC1` (centres undefined) was tested. Which max response, negative = inhibition did it give?
Its max response, negative = inhibition is -24.7%.

`Nc1ncnc2c1ncn2[C@@H]1O[C@H](C(=O)N2CCSC2)[C@@H](O)[C@H]1O` was tested. Which max response, negative = inhibition did it give?
The max response, negative = inhibition was -26.3%.

How did the max response, negative = inhibition turn out when `Nc1nc2c(ncn2[C@@H]2O[C@H](CNCc3ccc(OCCCN4CCOCC4)cc3)[C@@H](O)[C@H]2O)c(=O)[nH]1` was run?
Its max response, negative = inhibition is -3.82%.

For `COc1ccc(-c2nc3ccc(Br)cn3c2Cc2ccc(C)cc2)cc1OC`, which max response, negative = inhibition is on record?
Its max response, negative = inhibition is 33.3%.

`CC(C)[C@H](NC(=O)OCc1ccccc1)C(=O)OCc1ccccc1` was tested. Which max response, negative = inhibition did it give?
The max response, negative = inhibition was -14.6%.

For `CCOc1ccccc1OCC(=O)Nc1ccccc1C(=O)NC1CC1`, which max response, negative = inhibition is on record?
The max response, negative = inhibition was 2%.

Which max response, negative = inhibition does the source give for `CCCCOCCCNC(=O)C[C@@H]1C[C@@]2(C(=O)OC)CCCCC=C2N(CCC2=CCCCC2)C1=O` here?
Its max response, negative = inhibition is 0%.

For `CC(=O)Nc1cccc(OCC(=O)/C=C2\N(C)c3ccccc3C2(C)C)c1`, which max response, negative = inhibition is on record?
The max response, negative = inhibition was 12.1%.

`Nc1cc(C(=O)N2CCN(c3ccccc3Cl)CC2)ccc1N1CC2CC(C1)c1cccc(=O)n1C2` (centres undefined) was tested. Which max response, negative = inhibition did it give?
Its max response, negative = inhibition is 27.4%.

Which max response, negative = inhibition does the source give for `CCOc1cc2[nH]c(=O)n(Cc3ccc(C(=O)NCCCN4CCCC4=O)cc3)c(=O)c2cc1OCC` here?
The max response, negative = inhibition was 6.17%.

Which max response, negative = inhibition does the source give for `COc1ccc(NC(=O)C/C(C)=N/NC(=O)c2cnccn2)cc1Cl` here?
Its max response, negative = inhibition is 3.87%.

How did the max response, negative = inhibition turn out when `CS/C(=C\C(=O)c1ccco1)Nc1ccccc1Cl` was run?
The max response, negative = inhibition was 0.757%.

For `CCc1nc2c(OCCOc3ccc(F)cc3)cccn2c1N(C)C(=O)c1ccccc1F`, which max response, negative = inhibition is on record?
The max response, negative = inhibition was 9.16%.

With `COc1ccc(S(=O)(=O)N2CCC(C(=O)NCCC(=O)Nc3ccccc3OC)CC2)cc1` as the compound, how does the max response, negative = inhibition read?
Its max response, negative = inhibition is 23.8%.

For `O=C(CC1NCCNC1=O)Nc1cc(Cl)cc(Cl)c1` (centres undefined), which max response, negative = inhibition is on record?
The max response, negative = inhibition was 20.6%.

For `CC(C)Nc1nc(N(c2ccccc2)c2ccccc2)nc(-n2ccnc2)n1`, which max response, negative = inhibition is on record?
The max response, negative = inhibition was 16.7%.

`Cc1ccc(-c2c[n+](CC(=O)Nc3ccccc3)c3n2CCC3)cc1` was tested. Which max response, negative = inhibition did it give?
Its max response, negative = inhibition is -65.6% (active).

How did the max response, negative = inhibition turn out when `COC(=O)c1[nH]c2ccccc2c1NC(=O)CN1CCCc2ccccc21` was run?
Its max response, negative = inhibition is 9.03%.

Which max response, negative = inhibition does the source give for `CC(=O)c1cccc(-c2cnc3c(NC=O)cc(-c4ccc(N(C)C)cc4)cn23)c1` here?
Its max response, negative = inhibition is 4.39%.

With `O=C(CCCN1CCc2[nH]c3ccc(F)cc3c2C1)c1ccc(F)cc1` as the compound, how does the max response, negative = inhibition read?
The max response, negative = inhibition was -89.2% (active).

For `COC(=O)c1ccc2nc(-c3ccc(F)cc3)c(Cc3ccc(C)cc3)n2c1`, which max response, negative = inhibition is on record?
The max response, negative = inhibition was 19.7%.

How did the max response, negative = inhibition turn out when `O=C(CSc1nnc(-c2ccco2)n1-c1ccccc1)NCCc1ccccc1` was run?
The max response, negative = inhibition was -54.3% (active).

With `CCN(CC)C(=O)CC(c1ccc2c(c1)OCO2)c1c(OC)cc(OC)c2c(-c3ccccc3)cc(=O)oc12` (centres undefined) as the compound, how does the max response, negative = inhibition read?
Its max response, negative = inhibition is 0.75%.

How did the max response, negative = inhibition turn out when `CCc1nnc(NC(=O)c2cc(S(=O)(=O)N3CCCCC3)ccc2C)s1` was run?
The max response, negative = inhibition was -2.53%.

Which max response, negative = inhibition does the source give for `CN=C1C=C/C(=N/N=c2\ccn(O)cc2C)C=C1C` here?
Its max response, negative = inhibition is -67.8% (active).

How did the max response, negative = inhibition turn out when `CC(=O)Nc1cccc(-c2cc(NC=O)c3ncc(-c4ccc(F)c(Cl)c4)n3c2)c1` was run?
The max response, negative = inhibition was 58.6%.

Which max response, negative = inhibition does the source give for `C[C@H]1CN([C@@H](C)CO)S(=O)(=O)c2ccc(Br)cc2O[C@H]1CN(C)C(=O)c1cnccn1` here?
Its max response, negative = inhibition is -8.27%.

With `CC1(C(=O)NCc2ccc3c(c2)OCO3)CCN1CCc1ccccc1` (centres undefined) as the compound, how does the max response, negative = inhibition read?
The max response, negative = inhibition was -10.3%.

`CC(=O)c1ccc(Nc2nc(C(N)c3ccccc3Cl)cs2)cc1` (centres undefined) was tested. Which max response, negative = inhibition did it give?
Its max response, negative = inhibition is 0%.

`Cc1n[nH]c(=S)n1/N=C/c1ccc(Br)o1` was tested. Which max response, negative = inhibition did it give?
The max response, negative = inhibition was -55% (active).

For `FC(F)(F)c1cccc(Cc2noc(CN3CCC(N4CCCCC4)CC3)n2)c1`, which max response, negative = inhibition is on record?
The max response, negative = inhibition was 43.6%.
